Assay results taken from PubChem BioAssay (EPA / NIEHS).
The source made the active and inactive calls. The calls were made as follows: active = hit-call score of the fitted dose curve at least 0.9, where 1 is the maximum; inactive = score below 0.9.

How the values were obtained:
[1] = ATG_GLI_CIS: Attagene CIS-FACTORIAL HepG2 Assay for human Zinc Finger Protein GLI1 (AID 2282945); conditions: HepG2, Attagene cis-factorial reporter mRNA, GLI element; actives raise or lower the signal
Method in brief: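 HepG2 cells transiently transfected with cis-promoter multiplexed reporter units report endogenous transcription factor activity. After 24 h chemical exposure, reporter mRNA was quantified by RT-PCR, 6-FAM labelling, HpaI digestion and capillary electrophoresis, with bidirectional fitting against DMSO.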

[2] = target: Bile acid receptor (Homo sapiens) (UniProt Q96RI1); assay: ATG_IR1_CIS: Attagene CIS-FACTORIAL HepG2 Assay for human Nuclear Receptor Subfamily 1 Group H Member 4 (NR1H4), IR1 submotif (AID 2282946); conditions: IR1 reporter transcription, actives raise or lower the signal
Sequence of Bile acid receptor (Homo sapiens) (Q96RI1 whole entry, looked up): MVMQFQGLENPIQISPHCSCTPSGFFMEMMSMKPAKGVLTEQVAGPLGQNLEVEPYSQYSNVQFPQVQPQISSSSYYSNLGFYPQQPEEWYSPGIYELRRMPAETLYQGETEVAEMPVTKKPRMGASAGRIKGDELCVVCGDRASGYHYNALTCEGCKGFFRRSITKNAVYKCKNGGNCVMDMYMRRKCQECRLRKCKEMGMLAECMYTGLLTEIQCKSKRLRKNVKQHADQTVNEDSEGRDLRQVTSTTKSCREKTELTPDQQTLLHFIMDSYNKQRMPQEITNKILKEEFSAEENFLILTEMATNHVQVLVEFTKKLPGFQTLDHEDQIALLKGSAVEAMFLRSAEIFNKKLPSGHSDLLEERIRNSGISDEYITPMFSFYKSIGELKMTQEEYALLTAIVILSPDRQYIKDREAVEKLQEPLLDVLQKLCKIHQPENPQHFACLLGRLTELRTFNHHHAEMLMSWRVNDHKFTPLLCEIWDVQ
Method in brief: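 Readout: reporter transcript levels by RT-PCR with fluorescent capillary electrophoresis, from HepG2 cells transiently transfected with multiplexed cis-regulated reporters and dosed 24 h. Gain- or loss-of-signal fitted versus DMSO negative control.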

[3] = ATG_GRE_CIS: Attagene CIS-FACTORIAL HepG2 Assay for human Glucocorticoid Response Elements (GRE) (AID 2282947); conditions: HepG2 GRE cis-reporter, Attagene multiplex mRNA; actives raise or lower the signal
Method in brief: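 Cells (HepG2) bearing transfected cis-promoter reporter transcription units were treated with chemical for 24 hours. Reporter mRNA was measured via RT-PCR with capillary electrophoresis, and activity was fitted in both directions relative to DMSO.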

[4] = ATG_ISRE_CIS: Attagene CIS-FACTORIAL HepG2 Assay for human Interferon Regulatory Factor 1 (IRF1) binding to an Interferon-Stimulated Response Element (ISRE) (AID 2282948); conditions: HepG2 ISRE cis-reporter (Attagene), mRNA transcription readout; actives raise or lower the signal
Method in brief: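 Uses HepG2 liver cells transfected with cis-regulated reporters and measures mRNA 24 h post-dosing through RT-PCR, primer-extension labelling and capillary electrophoresis, with DMSO as negative control.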

[5] = ATG_M_32_CIS: Attagene CIS-FACTORIAL HepG2 Assay for M32 Transcription Factor (Internal Marker) (AID 2282949); conditions: HepG2 Attagene cis-factorial M32 reporter, mRNA; actives raise or lower the signal;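 also: background control marker of the multiplexed CIS panel rather than a real target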
Method in brief: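 HepG2 human liver cells transiently transfected with cis-promoter-driven multiple reporter transcription units, dosed 24 h. Reporter mRNA quantified by RT-PCR, FAM-labelled primer extension, HpaI digest and capillary electrophoresis; bidirectional fit versus DMSO baseline.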

[6] = target: Hypoxia-inducible factor 1-alpha (Homo sapiens) (UniProt Q16665); assay: ATG_HIF1a_CIS: Attagene CIS-FACTORIAL HepG2 Assay for human Hypoxia Inducible Factor 1 (HIF1A) (AID 2282951); conditions: HepG2 Attagene cis-factorial HIF1a reporter transcription; actives raise or lower the signal
Sequence of Hypoxia-inducible factor 1-alpha (Homo sapiens) (Q16665 whole entry, looked up): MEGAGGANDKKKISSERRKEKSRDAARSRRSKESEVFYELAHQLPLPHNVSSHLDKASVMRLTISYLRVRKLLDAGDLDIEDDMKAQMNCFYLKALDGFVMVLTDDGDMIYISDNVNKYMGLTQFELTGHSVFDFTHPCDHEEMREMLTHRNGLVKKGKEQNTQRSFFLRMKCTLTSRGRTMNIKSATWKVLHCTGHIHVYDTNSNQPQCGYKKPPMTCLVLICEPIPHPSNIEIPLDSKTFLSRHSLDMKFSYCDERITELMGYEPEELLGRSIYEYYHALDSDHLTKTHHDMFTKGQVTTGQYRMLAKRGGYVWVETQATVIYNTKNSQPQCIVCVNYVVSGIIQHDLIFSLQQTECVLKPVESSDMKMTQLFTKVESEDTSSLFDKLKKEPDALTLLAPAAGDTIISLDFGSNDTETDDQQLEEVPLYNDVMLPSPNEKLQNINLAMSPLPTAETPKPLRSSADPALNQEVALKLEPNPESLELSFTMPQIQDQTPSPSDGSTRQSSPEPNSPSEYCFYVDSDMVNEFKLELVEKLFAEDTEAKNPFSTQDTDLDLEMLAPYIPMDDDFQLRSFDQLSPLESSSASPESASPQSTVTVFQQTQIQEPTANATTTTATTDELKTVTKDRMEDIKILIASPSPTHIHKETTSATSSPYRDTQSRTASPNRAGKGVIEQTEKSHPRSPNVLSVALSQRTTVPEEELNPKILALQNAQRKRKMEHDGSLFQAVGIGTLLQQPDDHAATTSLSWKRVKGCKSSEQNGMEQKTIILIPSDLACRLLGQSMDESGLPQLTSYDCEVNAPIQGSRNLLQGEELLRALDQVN
Method in brief: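 After 24 h chemical exposure of reporter-transfected HepG2 cells, reporter cDNA was PCR-amplified, labelled by 6-FAM primer extension (2 min 95 C, 20 s 68 C, 10 min 72 C), HpaI-cut (2 h, 37 C) and analysed by CE.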

[7] = target: Hepatocyte nuclear factor 6 (Homo sapiens) (UniProt Q9UBC0); assay: ATG_HNF6_CIS: Attagene CIS-FACTORIAL HepG2 Assay for human Hepatocyte Nuclear Factor 6 (HNF6) (AID 2282952); conditions: HepG2 Attagene cis-factorial HNF6 reporter transcription; actives raise or lower the signal
Sequence of Hepatocyte nuclear factor 6 (Homo sapiens) (Q9UBC0 whole entry, looked up, the tested form may be a part): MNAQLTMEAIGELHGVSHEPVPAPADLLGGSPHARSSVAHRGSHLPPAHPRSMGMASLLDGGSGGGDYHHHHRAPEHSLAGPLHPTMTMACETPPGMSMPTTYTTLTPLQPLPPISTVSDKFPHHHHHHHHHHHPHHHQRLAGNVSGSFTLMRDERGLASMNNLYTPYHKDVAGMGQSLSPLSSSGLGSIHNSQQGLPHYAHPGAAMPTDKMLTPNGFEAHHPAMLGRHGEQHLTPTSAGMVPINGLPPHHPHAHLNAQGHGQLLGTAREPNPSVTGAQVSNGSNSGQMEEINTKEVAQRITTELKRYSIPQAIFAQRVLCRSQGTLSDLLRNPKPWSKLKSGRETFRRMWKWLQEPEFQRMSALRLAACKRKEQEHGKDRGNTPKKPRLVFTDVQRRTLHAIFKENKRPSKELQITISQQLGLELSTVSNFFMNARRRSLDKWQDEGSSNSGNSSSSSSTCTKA
Method in brief: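 First, HepG2 cells were transfected with the multiplexed cis reporter library and dosed with chemical for 24 h. Next, RNA was reverse-transcribed, PCR-amplified and fluorescently labelled. Finally, HpaI-digested fragments were read by capillary electrophoresis.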

[8] = ATG_MRE_CIS: Attagene CIS-FACTORIAL HepG2 Assay for human Metal Responsive Element (MRE) (AID 2282954); conditions: HepG2 MRE cis-reporter transcription, Attagene multiplex; actives raise or lower the signal
Method in brief: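 Cells were transfected with cis-promoter reporter transcription units, then dosed for 24 h. RNA was reverse-transcribed, amplified, fluorescently labelled and resolved by capillary electrophoresis, and activity was fitted in both directions relative to DMSO.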

[9] = target: Paired box protein Pax-6 (Homo sapiens) (UniProt P26367); assay: ATG_Pax6_CIS: Attagene CIS-FACTORIAL HepG2 Assay for human Paired Box 6 (PAX6) (AID 2282956); conditions: HepG2 CIS-FACTORIAL PAX6 reporter transcription, RNA readout; actives raise or lower the signal
Sequence of Paired box protein Pax-6 (Homo sapiens) (P26367 whole entry, looked up): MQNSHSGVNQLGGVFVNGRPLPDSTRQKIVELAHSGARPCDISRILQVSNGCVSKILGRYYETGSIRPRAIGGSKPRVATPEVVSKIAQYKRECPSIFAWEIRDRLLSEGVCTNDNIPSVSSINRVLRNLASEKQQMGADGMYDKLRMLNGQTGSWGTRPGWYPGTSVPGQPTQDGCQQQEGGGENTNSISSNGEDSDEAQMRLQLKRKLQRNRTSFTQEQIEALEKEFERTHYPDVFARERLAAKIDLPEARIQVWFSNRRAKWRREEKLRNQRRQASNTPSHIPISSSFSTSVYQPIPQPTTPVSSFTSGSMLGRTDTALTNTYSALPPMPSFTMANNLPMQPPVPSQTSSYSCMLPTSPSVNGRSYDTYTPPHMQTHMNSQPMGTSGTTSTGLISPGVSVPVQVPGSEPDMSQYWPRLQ
Method in brief: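 DMSO-referenced bidirectional fits of reporter mRNA fluorescence; HepG2 with transient cis-promoter MRTUs, 24 h post-dose, RT-PCR plus capillary electrophoresis detection.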

[10] = ATG_PXRE_CIS: Attagene CIS-FACTORIAL HepG2 Assay for human Pregnane X Receptor Element (PXRE) (AID 2282957); conditions: HepG2 Attagene CIS-FACTORIAL PXRE reporter, mRNA; actives raise or lower the signal
Method in brief: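 After a 24 h chemical incubation, total RNA from transfected HepG2 cells was reverse-transcribed and reporter cDNA amplified, FAM-labeled, HpaI-digested and sized by capillary electrophoresis. DMSO served as baseline for bidirectional curve fitting.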

[11] = ATG_PPRE_CIS: Attagene CIS-FACTORIAL HepG2 Assay for human Peroxisome Proliferator-activated Response Element (PPRE) (AID 2282958); conditions: HepG2 PPRE cis-element reporter, Attagene transcription factor profiling; actives raise or lower the signal
Method in brief: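 PPRE activity in HepG2: transient cis-reporter transfection, 24 h compound incubation, reporter mRNA by RT-PCR and CE fluorescence; gain/loss fitted against DMSO.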

[12] = ATG_RORE_CIS: Attagene CIS-FACTORIAL HepG2 Assay for human RAR-related Orphan Receptor Element (RORE) (AID 2282959); conditions: HepG2 Attagene cis-factorial RORE reporter, mRNA; actives raise or lower the signal
Method in brief: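 A 24-hour exposure of transfected HepG2 hepatoma cells precedes RNA isolation and reporter RT-PCR. Labeled products are digested with HpaI and resolved by capillary electrophoresis, with gain or loss of signal scored relative to DMSO.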

[13] = ATG_Sox_CIS: Attagene CIS-FACTORIAL HepG2 Assay for human SRY-box transcription factor (SOX) (AID 2282960); conditions: HepG2 Attagene cis-factorial SOX reporter, mRNA; actives raise or lower the signal
Method in brief: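 HepG2, cis reporter units, 24 h exposure. Reporter mRNA: RT-PCR → FAM labelling → HpaI → CE fluorescence. Bidirectional fit vs DMSO.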

[14] = target: Transcription factor Sp1 (Homo sapiens) (UniProt P08047); assay: ATG_Sp1_CIS: Attagene CIS-FACTORIAL HepG2 Assay for human Specificity Protein 1 (Sp1) (AID 2282961); conditions: HepG2 Sp1 cis-reporter transcription, actives raise or lower the signal
Sequence of Transcription factor Sp1 (Homo sapiens) (P08047 whole entry, looked up, the tested form may be a part): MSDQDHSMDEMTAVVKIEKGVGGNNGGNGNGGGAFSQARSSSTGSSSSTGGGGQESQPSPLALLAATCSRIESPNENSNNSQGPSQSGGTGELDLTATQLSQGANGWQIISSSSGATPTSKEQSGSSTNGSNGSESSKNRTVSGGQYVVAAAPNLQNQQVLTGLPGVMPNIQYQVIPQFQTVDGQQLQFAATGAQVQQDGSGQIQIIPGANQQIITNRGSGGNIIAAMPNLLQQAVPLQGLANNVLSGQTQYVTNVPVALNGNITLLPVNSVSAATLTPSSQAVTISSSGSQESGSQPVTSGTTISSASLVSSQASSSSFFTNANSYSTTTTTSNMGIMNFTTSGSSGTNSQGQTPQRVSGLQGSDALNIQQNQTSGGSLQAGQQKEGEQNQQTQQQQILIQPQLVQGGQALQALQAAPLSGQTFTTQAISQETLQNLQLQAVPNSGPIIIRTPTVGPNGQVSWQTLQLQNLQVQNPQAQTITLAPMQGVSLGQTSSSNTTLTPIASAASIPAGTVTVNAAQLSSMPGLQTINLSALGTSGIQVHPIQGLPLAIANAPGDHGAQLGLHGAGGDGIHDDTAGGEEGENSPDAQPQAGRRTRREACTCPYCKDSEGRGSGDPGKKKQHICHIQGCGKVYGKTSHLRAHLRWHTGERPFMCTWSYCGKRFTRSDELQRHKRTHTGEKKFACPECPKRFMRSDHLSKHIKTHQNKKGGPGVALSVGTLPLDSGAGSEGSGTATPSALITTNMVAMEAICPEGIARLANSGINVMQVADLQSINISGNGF
Method in brief: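 Liver-derived HepG2 cells, cis-element reporter library, 24 h treatment; RNA isolated, cDNA amplified with reporter-specific primers, FAM-labeled fragments sized on capillary analyzer. DMSO baseline, bidirectional curve fit.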

[15] = ATG_SREBP_CIS: Attagene CIS-FACTORIAL HepG2 Assay for human Sterol Regulatory Element Binding (SREBP) (AID 2282962); conditions: HepG2 Attagene cis-factorial SREBP reporter, mRNA; actives raise or lower the signal
Method in brief: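 In this cis-format assay, HepG2 liver cells express reporters controlled by promoter elements responsive to native transcription factors. Exposure lasts 24 h; reporter mRNA fluorescence from capillary electrophoresis gives the signal, fitted bidirectionally against DMSO.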

[16] = target: Signal transducer and activator of transcription 3 (Homo sapiens) (UniProt P40763); assay: ATG_STAT3_CIS: Attagene CIS-FACTORIAL HepG2 Assay for human Signal Transducer and Activator of Transcription 3 (STAT3) (AID 2282963); conditions: HepG2, Attagene cis-factorial STAT3 reporter transcription; actives raise or lower the signal
Sequence of Signal transducer and activator of transcription 3 (Homo sapiens) (P40763 whole entry, looked up): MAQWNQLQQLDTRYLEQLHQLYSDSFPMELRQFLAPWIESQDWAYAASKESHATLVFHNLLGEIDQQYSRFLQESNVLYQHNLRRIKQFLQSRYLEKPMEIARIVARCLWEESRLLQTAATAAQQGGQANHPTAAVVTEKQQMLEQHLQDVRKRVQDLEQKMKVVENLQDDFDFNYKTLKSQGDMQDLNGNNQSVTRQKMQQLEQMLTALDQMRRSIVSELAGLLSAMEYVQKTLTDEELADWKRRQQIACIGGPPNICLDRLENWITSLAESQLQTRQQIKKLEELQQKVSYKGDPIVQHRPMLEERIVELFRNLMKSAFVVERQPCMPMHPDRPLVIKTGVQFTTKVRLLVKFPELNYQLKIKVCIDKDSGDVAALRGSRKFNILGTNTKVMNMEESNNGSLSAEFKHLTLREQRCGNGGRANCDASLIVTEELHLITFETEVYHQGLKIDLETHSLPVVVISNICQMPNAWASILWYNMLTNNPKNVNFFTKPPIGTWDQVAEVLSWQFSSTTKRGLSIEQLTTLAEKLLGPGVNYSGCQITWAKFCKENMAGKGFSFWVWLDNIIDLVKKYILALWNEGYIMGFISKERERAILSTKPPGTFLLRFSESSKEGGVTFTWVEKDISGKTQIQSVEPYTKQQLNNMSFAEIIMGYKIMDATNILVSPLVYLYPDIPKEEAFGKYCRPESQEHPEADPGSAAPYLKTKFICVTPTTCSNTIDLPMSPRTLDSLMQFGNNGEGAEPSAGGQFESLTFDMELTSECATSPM
Method in brief: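 HepG2, MRTU-transfected, 24 h dosing. RNA → RT → PCR → FAM label → HpaI → CE. Bidirectional fit vs DMSO.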

[17] = ATG_TA_CIS: Attagene CIS-FACTORIAL HepG2 Assay for human TA Basal Promoter (AID 2282964); conditions: HepG2 Attagene CIS-factorial TA basal promoter reporter; actives raise or lower the signal
Method in brief: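 Multiplexed mRNA reporter assay, HepG2, 24 h. Reporter cDNA amplified, 6-FAM primer-extended, HpaI-cut, CE-sized; DMSO = negative control and baseline.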

[18] = target: Heat shock factor protein 1 (Homo sapiens) (UniProt Q00613); assay: ATG_HSE_CIS: Attagene CIS-FACTORIAL HepG2 Assay for human Heat Shock Transcription Factor 1 (HSE) (AID 2282953); conditions: HepG2 HSE cis-reporter, Attagene RNA transcription; actives raise or lower the signal
Sequence of Heat shock factor protein 1 (Homo sapiens) (Q00613 whole entry, looked up): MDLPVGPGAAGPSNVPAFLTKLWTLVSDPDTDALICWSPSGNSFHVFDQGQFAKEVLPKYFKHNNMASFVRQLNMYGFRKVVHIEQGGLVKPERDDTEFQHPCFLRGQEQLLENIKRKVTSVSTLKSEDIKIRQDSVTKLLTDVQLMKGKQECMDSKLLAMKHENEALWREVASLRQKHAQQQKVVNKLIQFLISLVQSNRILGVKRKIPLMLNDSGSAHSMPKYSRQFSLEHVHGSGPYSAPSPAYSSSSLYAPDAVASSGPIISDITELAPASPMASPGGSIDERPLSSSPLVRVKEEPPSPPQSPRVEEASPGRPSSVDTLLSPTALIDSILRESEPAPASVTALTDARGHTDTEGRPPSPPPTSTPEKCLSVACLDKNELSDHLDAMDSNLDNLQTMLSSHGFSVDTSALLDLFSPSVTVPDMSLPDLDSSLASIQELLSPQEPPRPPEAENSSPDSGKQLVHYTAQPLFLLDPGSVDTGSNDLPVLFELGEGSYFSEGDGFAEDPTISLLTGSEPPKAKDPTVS
Method in brief: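 After a 24 h incubation with test chemical, transfected HepG2 cells were harvested for RNA; reporter transcripts were measured by RT-PCR and capillary electrophoresis. Values reflect gain or loss of signal relative to DMSO.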

[19] = ATG_PBREM_CIS: Attagene CIS-FACTORIAL HepG2 Assay for human Phenobarbital-responsive Enhancer Module (PBREM) (AID 2282955); conditions: HepG2 PBREM cis-reporter, Attagene multiplexed transcription; actives raise or lower the signal
Method in brief: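 Measures endogenous factor action on a phenobarbital-responsive enhancer module. HepG2 transiently carrying cis reporters, 24 h treatment, mRNA read-out by RT-PCR plus capillary electrophoresis.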

[20] = ATG_M_06_CIS: Attagene CIS-FACTORIAL HepG2 Assay for M06 Transcription Factor (Internal Marker) (AID 2282950); conditions: HepG2 Attagene CIS-FACTORIAL M06 internal marker reporter; actives raise or lower the signal
Method in brief: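 Fluorescence-labelled RT-PCR products from cis-promoter reporter units, cut with HpaI and resolved by capillary electrophoresis, give the signal. Cells are human HepG2, dosed for 24 h. Serves as background control, fitted relative to DMSO.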

Measured: AC50

CC1=CC2C3C=CC(C3)C2C1C (stereo unspecified)
active: [8] 65.8 µM | [10] 1.59 µM
inactive: [1] | [2] | [3] | [4] | [5] | [6] | [7] | [9] | [11] | [12] | [13] | [14] | [15] | [16] | [17]

C[Si](C)O[Si](C)C
inactive: [1] | [2] | [3] | [4] | [5] | [7] | [18] | [8] | [19] | [9] | [10] | [11] | [12] | [13] | [14] | [16] | [17]

O=C1c2ccccc2C(=O)c2c(Cl)cccc21
inactive: [1] | [2] | [3] | [4] | [5] | [6] | [7] | [18] | [8] | [9] | [11] | [12] | [13] | [14] | [16] | [17]

OCC(O)CC(F)(F)C(F)(F)C(F)(F)C(F)(F)C(F)(F)C(F)(F)C(F)(F)C(F)(F)F (stereo unspecified)
inactive: [1] | [2] | [3] | [4] | [5] | [20] | [7] | [8] | [19] | [9] | [10] | [11] | [12] | [13] | [15] | [16] | [17]

C=CC(=O)OCC(F)(F)C(F)(F)C(F)(F)C(F)(F)C(F)(F)C(F)(F)C(F)(F)C(F)F
active: [4] 150 µM | [18] 218 µM | [8] 231 µM | [13] 271 µM
inactive: [1] | [2] | [3] | [5] | [6] | [7] | [19] | [9] | [11] | [12] | [14] | [15] | [16] | [17]

OCC1CCCO1 (stereo unspecified)
inactive: [1] | [2] | [3] | [4] | [5] | [6] | [7] | [18] | [8] | [19] | [9] | [10] | [11] | [12] | [13] | [14] | [15] | [16] | [17]

OCC(F)(F)C(F)(F)C(F)(F)C(F)(F)C(F)(F)C(F)(F)CO
active: [10] 70.6 µM
inactive: [1] | [2] | [3] | [4] | [5] | [6] | [7] | [18] | [8] | [19] | [9] | [11] | [12] | [13] | [14] | [16] | [17]

NC(=O)C(F)(F)C(F)(F)C(F)(F)C(F)(F)C(N)=O
inactive: [1] | [2] | [3] | [5] | [20] | [6] | [7] | [18] | [8] | [19] | [9] | [10] | [11] | [12] | [13] | [14] | [15] | [16] | [17]
